# High-throughput results deposited in PubChem by National Center for Advancing Translational Sciences (NCATS).
# Pf growth 96h: Primary qHTS for delayed death inhibitors of the malarial parasite plastid, 96 hour incubation. P. falciparum luciferase reporter growth, 96 h. Potency, µM (series often up to 28.7 µM), for the others: top-dose activity change, negative = inhibition, most hits filed as inhibitors. 320,000 tested, 6.9% active; note: potency is the fitted concentration of half-maximal effect
#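 Plates of compound plus infected erythrocytes (2% hematocrit, 0.05% parasitemia final) incubate 96 hours, 37 C, 5% CO2. Detection reagent added; reduced luminescence from the parasites' luciferase reporter flags inhibition.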
# Pf growth 48h: Primary qHTS for delayed death inhibitors of the malarial parasite plastid, 48 hour incubation; P. falciparum luciferase growth in erythrocytes, 48 h; Potency, µM (top dose mostly 28.7 µM), inactives show top-dose activity change, negative = inhibition, usual class: inhibitors; 310,000 tested, 5.9% active; AID 504832, 2011; note: potency is the fitted concentration of half-maximal effect
#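 Firefly luciferase activity from engineered P. falciparum reports growth; inhibitors lower the luminescent signal. Cultures contained 2% hematocrit erythrocytes at 0.1% final parasitemia.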
# HCMV inh: qHTS Assay for inhibitors of the human cytomegalovirus (HCMV); 410,000 tested, 4.5% active; activity change, negative = inhibition, % at 57.5 µM; HFF cells, HCMV-luciferase reporter, 72 h; stronger effect = lower value; AID 1259415, 2018; in the data active = activity change below about -60%; inconclusive = no clear call, values can overlap the other calls; inactive = above about -39%
#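 Inhibition of viral replication was scored as loss of reporter luminescence in HFFs infected with HCMV-luciferase (MOI 1 PFU/cell) for 72 h; compounds tested at 2 doses, normalized to buffer and Salinomycin controls.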
# Sm TGR block: qHTS Assay for the Inhibitors of Schistosoma Mansoni Peroxiredoxins; purified TGR, DTNB reduction, TNB absorbance 405 nm; Potency, µM (series often up to 114 µM), without a hit: at the highest dose activity change, negative = inhibition, most hits filed as inhibitors; 360,000 tested, 3% active; AID 485364, 2010; note: potency is the fitted concentration of half-maximal effect; nearly all actives have a fitted effect of over 60% in size
#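 First, TGR (20 nM dispensed) and NADPH were mixed with compound. Second, a 15 min room-temperature incubation followed. Third, further NADPH and then DTNB were added to start the reaction. Finally, TNB absorbance was monitored kinetically.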
# FBPA Giardia inh: qHTS Assay for Inhibitors of Fructose-1,6-bisphosphate Aldolase from Giardia Lamblia; purified Giardia FBPA; Potency, µM (series often up to 59.6 µM), for inactives: top-dose activity, negative = inhibition, actives largely listed as inhibitors; 290,000 tested, 0.71% active; AID 2451, 2010; note: potency is the fitted concentration of half-maximal effect; nearly all actives have a fitted effect of over 55% in size
# Target sequence (A8B2U2 whole entry, looked up): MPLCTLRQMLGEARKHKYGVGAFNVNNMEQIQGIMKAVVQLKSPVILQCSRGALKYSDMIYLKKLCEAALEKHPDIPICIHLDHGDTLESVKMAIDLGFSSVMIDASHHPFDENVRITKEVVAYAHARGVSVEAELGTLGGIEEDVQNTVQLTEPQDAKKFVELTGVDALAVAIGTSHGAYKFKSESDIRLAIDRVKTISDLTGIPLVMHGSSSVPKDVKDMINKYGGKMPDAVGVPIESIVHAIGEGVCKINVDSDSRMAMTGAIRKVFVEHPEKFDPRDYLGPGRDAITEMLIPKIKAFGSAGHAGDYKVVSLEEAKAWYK
#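 40 nM FBPA preincubated 10 min at RT with compound (up to 57.5 uM final), then substrate plus GAPDH/TPI/NAD/arsenate coupling and diaphorase/resazurin added. Fluorescence read after 20 min at RT, 525/598 nm.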
# The depositor's hits bear a star; i = inactive; ? = inconclusive; . = not tested or not shown; [ ] = another dose, or the depositor's remark. This is a sample that favours compounds with a hit; in the whole collection about 14% have one here. Unless noted, calls come from the whole dose curve; as a rule, active = well fitted curve in the direction sought with a large enough effect; inconclusive = small, poorly fitted or top-dose-only effect, or another doubt; inactive = no such curve, though single readings can be large; an effect the other way counts as inactive or inconclusive. % is set by controls: 0 for no effect and ±100 for the full control effect.
SMILES,Pf growth 96h,Pf growth 48h,HCMV inh,Sm TGR block,FBPA Giardia inh
COc1ccc(/C=N/NC(=O)c2ccoc2C)cc1CN1CCN(c2ccc(F)cc2)CC1,?,9.3µM*,6,-2%,18%
Cc1cccc(NC(=O)CSc2nnc([C@@H](N)Cc3c[nH]c4ccccc34)o2)c1C,1.7µM*,?,9,0%,-9%
CCc1ccc(C(=O)Nc2cc(S(=O)(=O)N3CCOCC3)ccc2N2CCOCC2)cc1,.,.,3,.,.
CCN1C(=O)[C@@H]2[C@@H](c3ccc(-c4ccc(C(C)=O)cc4)c(OC)c3)N3CCCC[C@@]3(C(=O)OC)[C@@H]2C1=O,9.3µM*,2.9µM*,9,-19%,.
CCC(C)Sc1nc2c(c(=O)[nH]c(=O)n2C)n1Cc1ccc(Cl)cc1 (centres undefined),.,10µM*,-5,5%,3%
COc1ccccc1CNC(=O)c1ccc(-c2nc(CS(=O)c3ccc(C)cc3)c(C)o2)cc1 (centres undefined),.,.,0,13µM*,.
CN(C(=O)CN1C(=O)/C(=C/c2ccccc2Cl)SC1=S)C1CCS(=O)(=O)C1 (centres undefined),-1%,-9%,19,-5%,-1%
O=C(NCc1ccccc1)[C@]1(C(F)(F)F)C[C@H](CCC2CCCCC2)CCCO1,.,.,.,.,0%
Cc1cccc(C)c1OCc1cc(C(=O)NCC2CC2)no1,15µM*,?,8,-10%,.
COCCN(C(C)=O)c1nnc(-c2cnccn2)s1,2.3µM*,28%,-25,0%,-4%
Cn1c(=O)c(C(=O)COC(=O)c2cc(C3CC3)nc3ccccc23)c(N)n(Cc2ccccc2)c1=O,9.3µM*,?,6,-2%,-21%
O=C(NCC(c1ccco1)N1CCCC1)c1cn(-c2ccccc2)nc1-c1ccc(F)cc1 (centres undefined),8.3µM*,?,-14,18%,.
Cc1nc(-c2ccccn2)nc(N2CCOCC2)c1Cl,2.3µM*,?,-11,3%,-8%
COc1ccc(Nc2nc3c([nH]2)c(=O)[nH]c(=O)n3C)cc1,13µM*,3%,35,0%,-6%
CCC(=O)OCC(=O)Nc1ccc2c(c1)OCO2,35%,0%,-32,-2%,-3%
COc1ccc(Cl)cc1NC(=O)c1c(NCc2ccc(C)o2)sc2c1CCCC2,.,.,25,28µM*,.
Cc1ccc(-c2nc(CS(=O)CC(=O)N3CCC4(CC3)OCCO4)c(C)o2)cc1 (centres undefined),65%,19%,-23,45µM*,2%
CCOC(=O)c1sc(NC(=O)c2ccc(Cl)s2)cc1C,?,?,10,5%,5%
COc1ccc(-c2ccc(N(C)C)cc2)cc1[C@H]1[C@@H]2C=CCC[C@@]2(C)C(=O)N1Cc1ccccc1,9.3µM*,9.3µM*,19,?,0%
Cc1ccc(NC(=O)Cn2c(=O)n(-c3ccccc3)c(=O)c3ccc(C(=O)NCc4ccc5c(c4)OCO5)cc32)cc1,.,.,-7,-2%,.
CC(=O)c1ccc(NC(=O)CN2CCN(c3ccccc3)CC2)cc1,123%,-2%,11,-14%,-24%
CCC(C)[C@H](NC(=O)N1CCCC1)C(=O)O (some centres undefined),6.6µM*,.,21,10%[11.4 µM],1%
COc1ccc(C2/C=C\CNCC(=O)N2Cc2ccc(F)cc2)cc1 (centres undefined),25%,?,28,40µM*,1%
CC(=O)Nc1ccc(SCC(=O)N2CCN(S(=O)(=O)c3ccccc3)CC2)cc1,-10%,-12%,-25,-1%,3%
COCC1CCCCN1C(=O)c1ccc(OC)c(OC2CCN(C(C)C)CC2)c1 (centres undefined),61%,10%,36,-22%,.
SMILES,Pf growth 96h,Pf growth 48h,HCMV inh,Sm TGR block,FBPA Giardia inh
O=C(C1=C[C@H](c2ccccc2)C[C@H](OCc2ccc(CO)cc2)O1)N1CCN(Cc2ccc3c(c2)OCO3)CC1,13µM*,?,6,-16%,-2%
O=c1c2oc3ccccc3c2n(Cc2cccc(Cl)c2)c(=O)n1Cc1ccco1,.,.,-32,-10%,.
COc1ccc(CCC(=O)Nc2cccc(S(=O)(=O)N3CCCC3)c2)cc1OC,?,?,-22,-4%,.
Oc1ccc(-c2csc(Nc3ncccn3)n2)cc1,4.1µM*,377%,23,6%,-7%
Cc1ccc(S(=O)(=O)NC(=O)Nc2c(C)n(C)n(-c3ccccc3)c2=O)cc1,12µM*,10%,36,0%,-3%
O=C(O)CCn1cc(/C=C2\NC(=S)N(c3ccccc3)C2=O)c(-c2ccc(Br)cc2)n1,-4%,12%,-3,-21%,-12%
c1ccc(-c2nn3c(-c4ccco4)nnc3s2)nc1,?,2%,6,25µM*,8%
CCOC(=O)C1=CC2(CC)CCCN3CCc4c(n1c1ccccc41)C32 (centres undefined),.,.,.,.,-2%
O=C1CSC(c2ccccc2[N+](=O)[O-])N1c1ccccc1 (centres undefined),-24%,21%,-16,0%,2%
N#Cc1c(SCC(=O)Nc2nccs2)nc2c(c1-c1ccco1)CCCC2,1%,20%,?,45µM*,-13%
CN(C1CCCCC1)S(=O)(=O)c1ccccc1,.,18%,-12,2%,-1%
CCc1ccc(N(C(=O)Cn2nnc(-c3ccccc3)n2)C(C(=O)NC2CCCCC2)c2ccccn2)cc1 (centres undefined),419%,12%,51,7%,-1%
CCN(CC)S(=O)(=O)c1ccc(N2CCOCC2)c(NS(=O)(=O)c2ccc(C)c(C)c2)c1,4.1µM*,7.4µM*,-30,-1%,-8%
O=[N+]([O-])c1ccc(SCc2ccncc2)nc1,7%,-3%,-84*,-9%,9%
CCN(CC)C(CNC(=O)CSc1nnnn1-c1c(C)cccc1C)c1ccco1 (centres undefined),-8%,?,-9,-10%,.
Cc1ccc(CNC(=O)c2ccc(N3CCC4(CC3)CC(c3ccccc3)=NO4)c(NC(=O)c3cccc(C)c3)c2)cc1,?,4.1µM*,-21,-2%,.
COc1ccc(/C=N\NC(=O)c2cccc([N+](=O)[O-])c2)cc1Cn1cc([N+](=O)[O-])cn1,32%,?,-35,-1%,6%
CC(=O)Nc1nc2cc3c(cc2s1)OCO3,251%,.,-5,-1%,1%
c1ccc2c(-c3nc(C4CCCCC4)no3)cc(-c3ccncc3)nc2c1,?,2.6µM*,.,6%,-1%
Cn1c(-c2cccc(C(F)(F)F)c2)cc2cnc(Nc3ccc(F)cc3)cc21,.,.,-6,.,.
Cc1ccc(NCc2cccnc2)cc1,-14%,.,-6,?,-28%
CCN1C(=O)[C@@H]2[C@@H](c3ccc(-c4ccc(C(C)=O)cc4)c(OC)c3)N3CCC[C@@]3(C(=O)OC)[C@@H]2C1=O,6.6µM*,10µM*,-6,?,.
COC(=O)c1sc(N)c(C(=O)OC)c1COC(=O)C1CC(=O)N(Cc2ccco2)C1 (centres undefined),-10%,?,63,?,9%
CS(=O)(=O)c1ccc(-n2nnc3ccccc32)c([N+](=O)[O-])c1,-17%,-19%,-1,-1%,-10%
Cc1ccc(CSC2=Nc3ccccc3C3=NC(CCC(=O)NCCc4ccccc4)C(=O)N23)cc1 (centres undefined),.,.,-90*,-2%,.
O=C(COC(=O)c1cc(Cl)nc(Cl)c1)NCc1ccc2c(c1)OCO2,.,.,0,.,.
CC1CN(c2nc3ccccc3nc2NS(=O)(=O)c2ccccc2)CC(C)O1 (centres undefined),.,.,4,.,.
